Measurements reported in PubChem BioAssay (NCI).
The panel holds about 83,000 compounds, 20% with a hit somewhere; the sample as a whole holds those more often.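 Interpretation: 100, growth as untreated; towards 0, rising growth inhibition; 0, no net growth; 0 to -100, cell death. Compounds scoring below 10 were considered active.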 Activity calls are given as the source filed them.

tested on: M14 melanoma; test: NCI-60 one-dose screen, 48 h (100 = growth as untreated, 0 = no growth, -100 = all killed); settings: 10 µM

Compound | growth
CCNC1(NC#N)CCCCC1 | 99% (inactive)
CC(=O)Nc1ccc(Sc2ccc(NC(C)=O)cc2)cc1 | 98.2% (inactive)
O=C(Nc1ccc(CN2CCOCC2)cc1)c1ccc(-c2cc(Cl)ccc2Cl)o1 | -44.2% (active)
COc1cccc(C(=O)NNc2nc(N3CCN(C4CCCCC4)CC3)nc(N3CCN(C(c4ccccc4)c4ccccc4)CC3)n2)c1 | 42.5% (inactive)
Oc1cc(O)c(Br)cc1Br | 92.9% (inactive)
CS(=O)(=O)Nc1ccc(Nc2c3ccccc3nc3cc(Cl)ccc23)cc1 | 36.6% (inactive)
c1ccc(C2CCCCC2)c(OCCCCCN2CCNCC2)c1 | -66.5% (active)
Cc1nnc2c3nnc(-c4ccc(Cl)cc4)n3c3ccccc3n12 | 96.7% (inactive)
Cc1ccc(C)c2c1sc1nc3n[nH]c(N)c3c(=N)n12 | 108% (inactive)
CCCc1ccnc(NS(=O)(=O)c2ccc(N)cc2)n1 | 95.8% (inactive)
CCc1ccc(Nc2cc(C)nc3nc(C)nn23)cc1 | -93.6% (active)
CN(C)c1ccc2c(c1)OC(N)=C(C#N)C2c1ccc2c(c1)CCO2 (stereo unspecified) | 10% (inactive)
CC(C)C[C@H](NC(=O)CCn1ccc2ccccc2c1=O)B(O)O | 38% (inactive)
COc1ccc(/C=C2\CCC3C(CCCC34OCCO4)C2=O)cc1 (stereo unspecified) | 95.6% (inactive)
COc1cc(-c2nc3ccc(C)cc3[nH]2)ccc1OCc1nnc(-c2ccc(CC(C)C)cc2)o1 | 104% (inactive)
COc1ccc(CSc2nc3cc(OC)c(OC)cc3c(=O)n2-c2ccc(OC)cc2OC)cc1 | 97% (inactive)
